An excerpt weighted towards active compounds, which were near 4% of everything screened.
RecA splice inh: Mtb RecA intein splicing inhibition | P9WHJ3 | cell-free RecA intein splicing, fluorescence | inhibition, % (test concentration not listed) | 290,000 tested, 0.75% active; in the data active means inhibition above about 30%;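 further: 0% = vehicle wells and 100% = reference inhibitor control wells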
FBA Mtb inh: inhibitors of M. tuberculosis fructose-bisphosphate aldolase; P9WQA3; purified M. tuberculosis FBA, fluorescence read-out; inhibition, % at 1 µM; 360,000 tested, 2.3% active;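 further: 0% = vehicle and 100% = reference inhibitor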
Rv3671c inh: inhibits the M. tuberculosis serine protease Rv3671c. P9WHR9. 320,000 tested, 0.048% active. inhibition, % at 5.96 µM; in the data active means inhibition above about 38%;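 further: extracellular domain of Rv3671c used as enzyme; 0% = enzyme with DMSO and 100% = no enzyme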
Target sequence (P9WHR9 whole entry, looked up, the tested form may be a part): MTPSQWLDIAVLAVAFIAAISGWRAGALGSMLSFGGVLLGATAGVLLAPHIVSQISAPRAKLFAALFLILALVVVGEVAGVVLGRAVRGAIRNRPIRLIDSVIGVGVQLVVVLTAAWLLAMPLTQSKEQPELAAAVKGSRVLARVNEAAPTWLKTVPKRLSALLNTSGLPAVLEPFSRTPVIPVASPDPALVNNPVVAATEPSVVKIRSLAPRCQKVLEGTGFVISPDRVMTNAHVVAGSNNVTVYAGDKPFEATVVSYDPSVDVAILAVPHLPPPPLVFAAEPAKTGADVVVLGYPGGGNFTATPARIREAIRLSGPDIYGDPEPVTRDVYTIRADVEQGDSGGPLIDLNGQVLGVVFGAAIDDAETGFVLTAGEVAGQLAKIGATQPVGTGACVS
Mtb bLac sens: beta-lactam sensitization of Mtb H37Rv | inhibition, % at 25 µM | AID 434955 | M. tuberculosis H37Rv growth with meropenem, percent inhibition | 330,000 tested, 0.27% active; call rule not given here;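 further: growth measured after seven days incubation then overnight dye step; 0% = bacteria only wells and 100% = bacteria with antibiotic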
GDH-TPI counter-1: inhibits GDH-TPI coupling enzymes, artifact for Mtb FBA screen. GDH-TPI coupled enzyme counterscreen, NADH absorbance. inhibition, % at 4.8 µM. 360,000 tested, 1.2% active; in the data active means inhibition above about 30%;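 further: 0% = DMSO wells and 100% = wells lacking the enzyme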
UGM FP inh: inhibitors of M. tuberculosis UDP-galactopyranose mutase. purified UGM, fluorescence polarization probe displacement. inhibition, % at 10 µM. 320,000 tested, 0.06% active. AID 504406; in the data active means inhibition above about 10%, passing the limit was not always enough
Mtb FBA inh conf: Mtb FBA inhibition, confirmed | shares compounds with FBA Mtb inh | inhibition, % at 1 µM | purified M. tuberculosis FBA, fluorescence read-out | 5,600 tested, 78% active | AID 651616;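 further: 0% = vehicle wells and 100% = reference inhibitor wells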
GDH-TPI counter-2: inhibits GDH-TPI coupling enzymes, flagging Mtb FBA hits; 5,600 tested, 81% active; shares compounds with FBA Mtb inh; GDH-TPI coupled enzyme counterscreen, fluorescence; inhibition, % at 1 µM; AID 652141; in the data active means inhibition above about 10%
Numbers without * were called inactive; ? = inconclusive; . = not tested or not shown; + = active, no number. Unless noted, no stated cut-off is given here; in the data, active means inhibition above about 27%; inactive means the rest.

SMILES	RecA splice inh	FBA Mtb inh	Rv3671c inh	Mtb bLac sens	GDH-TPI counter-1	UGM FP inh	Mtb FBA inh conf	GDH-TPI counter-2
COc1cc2ccnc(C=NO)c2cc1OC	.	42*	.	.	13	.	122*	95*
CCC(/C=C1\Oc2ccc(OC)cc2N1C)=C\c1sc2ccccc2[n+]1CCCS(=O)(=O)[O-]	.	-3	.	.	-4	.	.	.
COc1ccc(C2=NS(=O)(=O)N(C)C(C(=O)N3CCOCC3)=C2)cc1	1	-7	5	0	22	5	.	.
CCOc1ccc(S(=O)(=O)N2CCN(C(=S)NC3CC3)CC2)cc1	0	5	5	1	-1	-1	.	.
CN1CCN(C2CC(=O)N(CCc3ccccc3)C2=O)CC1 (configuration not stated)	0	0	-6	-6	-6	-1	.	.
Cc1ccccc1N(C(=O)c1snc(C(N)=O)c1N)C(C(=O)NC1CCCCC1)c1ccc(O)cc1 (configuration not stated)	1	35*	-20	6	8	-3	6	0
Cn1c(=O)[nH]c(=O)c2[nH]c(N(Cc3ccccc3)Cc3ccccc3)nc21	.	2	2	11	7	0	.	.
C=CCn1cc(-c2ccccc2)cc(C#N)c1=O	4	73*	4	-5	3	-3	-4	-3
CC(C)(C)Sc1ccc2nc3c(n2c1)CCCC3	2	30*	4	49	-1	0	95*	56*
CC(C)[C@@H](C(=O)N1CCN(C(=O)OC(C)(C)C)CC1)n1cc(CCO)nn1	-1	-2	-10	-8	3	-3	.	.
CCC(C)(C(=O)NC1CCCC1)N(C(=O)CC1NC(=O)NC1=O)c1c(C)n(C)n(-c2ccccc2)c1=O (configuration not stated)	-4	1	5	1	-3	1	.	.
COc1ccc2cc(C3CC(c4cccs4)=NN3S(C)(=O)=O)c(Cl)nc2c1 (configuration not stated)	-4	2	-13	-6	12	-5	.	.
CC(C)C(=O)Nc1sc2c(c1-c1nc3ccccc3[nH]1)CCCC2	3	43*	-17	-7	14	2	+	182*
CCN1CCN(C2CCCCC2NS(=O)(=O)c2ccccc2)CC1 (configuration not stated)	5	-2	5	-6	-3	-1	.	.
CCCCn1c(=NC(=O)c2ccc3c(c2)OCO3)c(C#N)cc2c(=O)n3cccc(C)c3nc21	.	77*	7	6	-2	0	+	+
CC(C)Oc1ccc2c3c(c(=O)oc2c1)CCC3	-10	76*	-7	-10	19	2	86*	72*
Cn1c2ccccc2c(=O)c2cc(C#CC3=CCCCC3)ccc21	.	86*	-10	-6	15	3	151*	113*
CCCCNC(=S)Nc1ccc(-c2nc3ccc(C)cc3s2)cc1	-2	56*	2	9	21	6	-2	-5
Cc1ccc(NS(=O)(=O)c2cc(-c3cc(C)no3)ccc2C(C)C)nc1	-3	37*	2	16	-7	-2	29*	24*
COc1ccc2[nH]c(C(=O)NCc3ccccc3)cc2c1	0	56*	-9	-5	11	3	64*	46*
COC(=O)c1cnn2c1C(=O)N(Cc1cccs1)CC2	-1	5	2	2	-3	.	.	.
CN(C)CCCNC(=O)N1c2ccccc2Sc2ccccc21	.	59*	1	8	-14	-1	+	+
CC(=O)Nc1ccc(S(=O)(=O)Nc2nc3ccc(C)cc3s2)cc1	-4	2	6	-4	-8	6	.	.
Nc1c(C(=O)OCc2ccccc2)c2nc3ccccc3nc2n1Cc1cccs1	-1	51*	-71	-4	9	-1	168*	150*
OC[C@@H]1[C@@H](c2ccc(Cl)cc2)C(c2ccc(F)cc2)=NN1c1ccccc1	.	60*	.	.	3	.	150*	98*
SMILES	RecA splice inh	FBA Mtb inh	Rv3671c inh	Mtb bLac sens	GDH-TPI counter-1	UGM FP inh	Mtb FBA inh conf	GDH-TPI counter-2
COc1ccc(-c2cc(C(F)(F)F)n3nc(C(=O)O)nc3n2)cc1	.	23	9	-3	28	1	.	.
Cc1nn(-c2ccccc2)c2sc(C(=O)OC3CCOC3=O)cc12 (configuration not stated)	-2	56*	-1	-5	3	4	31*	20*
O=C1NCCN1CCN1C(=O)c2ccccc2NC1c1ccccc1 (configuration not stated)	-5	72*	1	-1	4	-2	108*	91*
Cc1ccc(S(=O)(=O)N(C)C[C@H]2OCc3cn(nn3)CCCC(=O)N([C@@H](C)CO)C[C@@H]2C)cc1	.	0	.	.	2	.	.	.
Cc1ccnc(N2CCC(C(=O)NCc3ccccc3F)CC2)n1	0	10	-4	-8	4	0	.	.
Cc1cc(=O)oc2cc(NC(=O)CN3C(=O)NC(C)(c4ccccc4)C3=O)ccc12 (configuration not stated)	-3	61*	-17	-12	11	0	137*	103*
Cc1ccccc1S(=O)(=O)N1C[C@H]2CON(C)[C@H]2C[C@H]1c1cccc(-c2ccccc2)c1	.	2	.	.	-18	.	.	.
Cc1ccc(NC(=O)C2CC(=O)N(CCc3ccccc3)C2)cc1Cl (configuration not stated)	.	-1	-1	6	-2	1	.	.
COc1cccc(CN2CC(C(=O)N3CCN(C(C)C)CC3)CCC2=O)c1 (configuration not stated)	-7	0	0	3	-1	2	.	.
COC(CNC(=O)c1cnn2c(C)c(Cc3ccccc3)c(C)nc12)OC	-4	78*	-3	-9	10	0	2	-4
COc1cccc2c1C(=O)c1c(O)c3c(c(O)c1C2=O)C[C@@](O)(C(=O)CO)C[C@@H]3OC1CC(N)C(O)C(C)O1 (some centres not stated)	.	-2	.	.	3	.	.	.
CN(C)S(=O)(=O)c1cccc(NC(=O)c2cc(-c3cccs3)nc3ccccc23)c1	2	28*	-119	?	11	2	126*	103*
CC(C)(C)NC(=O)Nc1ccc2nccnc2c1	-8	61*	6	-2	12	1	0	-5
O=C(N/N=C/c1cccc(OC(=O)c2ccccc2Cl)c1)c1cccnc1	4	2	-13	1	8	2	.	.
COc1ccc(C2NN=C(c3ccc(C)cc3)S2)cc1 (configuration not stated)	2	11	2	66	5	-2	.	.
CNC(=O)c1cn2c3c(ccc(Cl)c3c1=O)OC(C)C2 (configuration not stated)	.	37*	.	.	12	.	3	-2
CN(C(=O)Nc1ccc(Cl)c(Cl)c1)c1ccccc1C(=O)O	-1	68*	-13	7	12	-2	142*	134*
CCn1c2ccccc2c2cc(N)ccc21	4	6	6	72	1	-1	.	.
COc1ccc2c(c1)c(=O)oc1cc(OCC(=O)N3CCC(C)CC3)ccc12	-4	21	-9	-5	18	1	.	.
N#Cc1cc2c(=O)n3ccccc3nc2n(-c2ccc(Cl)cc2)c1=O	-125	49*	1	-2	2	-1	10	-5
